In all, about 2,400 compounds went through this assay and about 1,400 (58%) were called active.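 The calls were made as follows: active = inhibition of 30% or more at any tested dose; inconclusive = primary hits over the limit that were never retested; inactive = the rest.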 So high a share suggests a set chosen from earlier hits. This is one part of the list.
Assay: coupled detection enzyme interference, dose response, artefact control for MgcRacGAP inhibitor project, biochemical, coupled enzyme counter-screen (AID 624351);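 also: signal is the ADP detection kit reading of free GDP without any GAP enzyme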;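 as to inhibition: 0% = median positive control wells and 100% = median negative control wells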
Details: ADP Hunter coupled enzyme counter-screen, fluorescence, no MgcRacGAP; series mostly up to 80 µM; inhibition: at the top concentration

| SMILES | IC50 | inhibition |
| --- | --- | --- |
| CN(C)c1ccc(C=Cc2cnccn2)cc1 | 53 µM (active) | – |
| CCOC(=O)/C(C#N)=C\c1ccc(O)c(OC)c1 | 52.1 µM (active) | – |
| COc1cc(/C(C)=N/NC(=O)C(O)(c2ccccc2)c2ccccc2)ccc1O | 79.7 µM (active) | – |
| O=C(CCC1CCCC1)N1CCN(C2CCCC2)CC1 | – | 18.7% (inactive) |
| COc1ccc(NC2=NCCC2)cc1 | – | 17.6% (inactive) |
| COc1ccc(S(=O)(=O)N2CCC(N3CCN(c4ccccc4OC)CC3)CC2)cc1 | – | 18.6% (inactive) |
| Cn1ccc(=Nc2ccc(NC(=O)c3ccc(N=c4ccn(C)c5ccc([N+](=O)[O-])cc45)cc3)cc2)cc1 | – | 6.89% (inactive) |
| CCN1CCN(CC(=O)Nc2nc3ccccc3s2)CC1 | – | 28.9% (inactive) |
| Cc1ccccc1C1=C/C(=C(\SS/C(C(=O)c2ccc(OCC(=O)O)c(Cl)c2Cl)=C2\C=C(c3ccccc3C)SS2)C(=O)c2ccc(OCC(=O)O)c(Cl)c2Cl)SS1 | – | 7.13% (inactive) |
| CN1/C(=N\O)c2cccc3cccc1c23 | 54 µM (active) | – |
| CCOc1cc(-c2cc(-c3ccc(N)cc3)nc(N)c2C#N)ccc1O | – | 0.56% (inactive) |
| Cn1nccc1C(=O)Nc1ccc(OC(=O)c2ccnn2C)cc1 | – | 11.3% (inactive) |
| Cc1cc(C)nc(SCC(=O)c2ccc(O)c(O)c2)n1 | 38 µM (active) | – |
| Oc1ccc(/C=N/NC(=S)NCCN2CCOCC2)c(O)c1 | 20.9 µM (active) | – |
| COC(=O)c1cc(NCc2ccccc2F)ccc1N1CCOCC1 | – | 24.7% (inactive) |
| CC1=NN(C(N)=S)C(=O)C1N=Nc1ccc(O)cc1 (stereo not given) | 19.5 µM (active) | – |
| O=c1cc(-c2ccc(O)c(O)c2)oc2cc(O)c(C3OC(CO)C(O)C(O)C3O)c(O)c12 (stereo not given) | 45.9 µM (active) | – |
| O=C(Nc1ccc(C2=NCCN2)cc1)c1ccc(C(=O)Nc2ccc(C3=NCCN3)cc2)c([N+](=O)[O-])c1 | – | 3.21% (inactive) |
| CC(=O)c1ccc(NC(=S)Nc2ccc3[nH]c(=O)[nH]c3c2)cc1 | – | 8.57% (inactive) |
| Cc1cccc(NC2=C(C#N)C(=O)NC3(CCCC3)S2)c1 | – | 0.64% (inactive) |
| COc1ccc(N=Nc2cc(OC)c(N)cc2OC)cc1 | 39.2 µM (active) | – |
| O=C(Nc1ccc(O)cc1)c1cc2ccccc2c(=O)s1 | 30.1 µM (active) | – |
| COCCCNC1=C(C#N)C(=O)NC(c2cccs2)S1 (stereo not given) | – | 0.96% (inactive) |
| COc1cc(/C=C2\SC(N3CCC(C)CC3)=NC2=O)ccc1O | 19.1 µM (active) | – |
| Oc1cccc2c(NC(=S)Nc3ccc(OC(F)F)cc3)cccc12 | 83.5 µM (active) | – |
| COc1cc(/C=N/Nc2nc3ccccc3s2)ccc1O | 67.7 µM (active) | – |
| Nc1nc2c(s1)CCc1ccccc1-2 | 48.5 µM (active) | – |
| COc1ccc(NC(=O)c2ccc(NC(=O)CN3CCN(c4ccc(O)cc4)CC3)cc2)cc1 | 76.7 µM (active) | – |
| C=CCc1ccc(OCCOCCNCCCC)c(OC)c1 | – | 16.3% (inactive) |
| Nc1ccc2c(c1Br)Cc1ccccc1-2 | 59.2 µM (active) | – |

Reference: PubChem BioAssay AID624351 (Southern Research Specialized Biocontainment Screening …, 2012)
